Consider 71 molecules from PubChem BioAssay AID652115 (Broad Institute, 2013).

Where “and” joins values, the source holds several entries; their conditions need not be identical. Equal entries are not always repeated. About 3,800 (1.2%) of roughly 330,000 compounds were called active. This excerpt belongs to a sample that is enriched for actives. Values without a mark were called inactive. Rule as the data show it: active = inhibition above about 15%; inconclusive = no clear call, values can overlap the other calls; inactive = below that.

In general, inhibition refers to the drop in the measured response relative to a control, in per cent.

NAD-dependent protein deacylase sirtuin-5, mitochondrial (Homo sapiens), sequence (Q9NXA8 whole entry, looked up): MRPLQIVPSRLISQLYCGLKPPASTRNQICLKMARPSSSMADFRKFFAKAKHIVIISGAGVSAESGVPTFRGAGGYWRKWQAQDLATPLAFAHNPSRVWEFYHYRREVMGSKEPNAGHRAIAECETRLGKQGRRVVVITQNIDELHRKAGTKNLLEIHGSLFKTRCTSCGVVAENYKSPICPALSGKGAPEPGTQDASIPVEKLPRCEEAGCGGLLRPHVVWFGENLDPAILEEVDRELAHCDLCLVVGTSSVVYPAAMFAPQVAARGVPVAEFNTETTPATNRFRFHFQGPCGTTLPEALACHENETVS

This test has as its target NAD-dependent protein deacylase sirtuin-5, mitochondrial (Homo sapiens) (UniProt Q9NXA8). The test can be described thus: SIRT5 desuccinylase inhibitors, primary screen, biochemical, fluorescence imaging, single point, set 5 (AID 652115). The note with it: Purified SirT5, succinyl-peptide AMC, trypsin-coupled fluorescence; at 15 µM; active compounds read high.
With `Cc1ccc(S(=O)(=O)N(C)C[C@@H]2Oc3ccc(NC(=O)Cc4cn(C)c5ccccc45)cc3C(=O)N([C@@H](C)CO)C[C@@H]2C)cc1`, the inhibition is 4.27%. Next, `CO[C@@H]1CN(C)C(=O)c2cc(NC(=O)C3CC3)ccc2OC[C@H](C)N(CC2CC2)C[C@H]1C`: -3.23%; `Cc1cc([N+](=O)[O-])ccc1NS(=O)(=O)c1ccccc1`: 4.53%; `CC(C)(C)c1cc(C(=O)NN)n(Cc2ccc(Cl)cc2Cl)n1`: 1.67%. For the molecule `COCC(=O)N1[C@H](CO)[C@@H](c2ccccc2)C12CN(Cc1cc(F)ccc1F)C2`, the inhibition was 19% (active). Regarding `Cc1noc(C)c1S(=O)(=O)N(C)C[C@H]1Oc2ccc(NC(=O)C3CCCCC3)cc2C(=O)N([C@H](C)CO)C[C@@H]1C`, the inhibition was -3.3%.

As to `Clc1ccc(Nc2ccc3ccccc3n2)cc1`, the inhibition was -0.101%. Next, `C[C@@H]1CN([C@@H](C)CO)C(=O)c2cc(NC(=O)Nc3cccc4ccccc34)ccc2O[C@@H](C)CCCCO[C@@H]1CN(C)S(=O)(=O)c1ccc(Cl)cc1`: 18.7% (active). On to `c1ccc(CCc2ccccn2)cc1`, for which the inhibition was 9.65%.

As to `NC(=O)Cn1c(=O)oc2ccccc21`, the inhibition was 23.1% (active).

For `Cc1nnc(SCC2=C(C(=O)O)N3C(=O)C(NC(=O)Cn4nc(C)c(Cl)c4C)C3SC2)s1` (stereo unspecified), the inhibition is -1.34%. Take `C[C@H]1CN([C@@H](C)CO)C(=O)c2cc(NC(=O)Cc3cn(C)c4ccccc34)ccc2O[C@@H]1CN(C)Cc1ccc(Cl)c(Cl)c1`: the inhibition was 22.6% (active). Next, `COCC(=O)N1C[C@H]2[C@@H](c3ccccc31)[C@@H](CO)N2C(=O)NC(C)C`: 0.583%. As for `Cc1ccc(S(=O)(=O)N(C)C[C@@H]2Oc3cc(C4=CCCC4)ccc3S(=O)(=O)N([C@@H](C)CO)C[C@@H]2C)cc1`, the inhibition was 8.8%. For the molecule `Cc1csc(NC(=O)c2ccc(-c3ccc(Cl)cc3Cl)o2)n1`, the inhibition is -0.507%. As for `C=CC1=C(C(=O)O)N2C(=O)[C@@H](NC(=O)/C(=N/OCC(=O)O)c3csc(N)n3)[C@H]2SC1`, the inhibition was 30.9% (active).

On to `CCNC(=O)C[C@@H]1CC[C@@H]2[C@@H](COc3ccc(NC(C)=O)cc3C(=O)N2C)O1`, for which the inhibition was 1.4%. Turning to `Cc1noc(C)c1NC(=O)N[C@@H]1C=C[C@@H](CC(=O)Nc2ccccc2)O[C@H]1CO`, the inhibition is 32.2% (active).

`C[C@@H]1CN([C@@H](C)CO)C(=O)Cc2cc(NS(=O)(=O)c3cccs3)ccc2O[C@@H]1CN(C)C(=O)Nc1ccc(C(F)(F)F)cc1`: the inhibition was 3.48%. `CO[C@H]1O[C@H](CO)[C@@H](OC(=O)Nc2ccccc2)[C@H](OC(=O)Nc2ccc3c(c2)OCO3)[C@H]1OC(=O)Nc1ccc2c(c1)OCO2`: the inhibition is 2.4%.

For `CCOC(=O)CN1C(=O)C(O)(CC(=O)c2ccccn2)c2ccccc21` (stereo unspecified), the inhibition was -3.62%. Under `CO[C@@H]1CN(C)C(=O)c2ccc(NC(=O)c3cccc(Oc4ccccc4)c3)cc2OC[C@H](C)NC[C@@H]1C` stands 0.913%; under `C[C@@H]1CN([C@@H](C)CO)S(=O)(=O)c2ccc(-c3cccc(F)c3)cc2O[C@@H]1CN(C)S(=O)(=O)c1ccccc1`, 12%.

In the case of `Nc1ccccc1-c1cn(CC(=O)Nc2ccon2)nn1`, the inhibition was -0.431%.

Consider `COc1ccc(S(=O)(=O)NCC(=O)NCc2cc(=O)n(C)c(=O)n2C)cc1F`, for which the inhibition is -2%. With `C=C(C)COc1ccc(-c2ncncc2-c2ccc(OC)cc2)c(O)c1`, the inhibition is 24.8% (active).

Regarding `NC(=O)c1ccc(Nc2ccc3nonc3c2[N+](=O)[O-])cc1`, the inhibition is 2.49%. For `CC=Cc1ccc2n(c1=O)C[C@H]1[C@H](CO)[C@@H](C(=O)NCC3CC3)N(Cc3nccs3)[C@@H]21` (mixture of isomers), the inhibition was 1.01%.

Turning to `C[C@@H]1CCCCO[C@@H](CN(C)Cc2ccc3c(c2)OCO3)[C@H](C)CN([C@@H](C)CO)C(=O)c2cc(NS(C)(=O)=O)ccc2O1`, the inhibition was -3.83%. Under `CO[C@@H]1CN(C)C(=O)c2cc(NS(=O)(=O)c3cccc(F)c3)ccc2OC[C@@H](C)NC[C@@H]1C` stands -3.7%; under `Cc1nn(-c2ccccc2)c2c1c(C)c(CCC(=O)NCC1CCCO1)c(=O)n2C` (stereo unspecified), 39.7% (active); under `COCCCNC(=O)[C@@]1(C)c2ccccc2C(=O)N(Cc2ccc(OC(F)(F)F)cc2)[C@H]1c1ccc(CO)cc1`, 0.166%. Next, `CC(C)NC(=O)Nc1ccc2c(c1)C(=O)N([C@H](C)CO)C[C@H](C)[C@@H](CN(C)C)OCCCC[C@H](C)O2`: 0.043%.

For `COc1ccc2c3c([nH]c2c1)[C@@H](CO)N(S(C)(=O)=O)CC31CN(CC2CC2)C1`, the inhibition is 1.2%. As to `Cn1cnc(CCNC(=O)C[C@H]2CC[C@@H]3[C@H](COC[C@@H](O)CN3C(=O)Nc3ccc(Cl)cc3)O2)c1`, the inhibition was 3.58%. Under `O=C(N/N=C/c1ccc2c(c1)OCO2)C(=O)N1CCCC1` stands -0.951%. Take `CCCNC(=O)N1[C@@H](C#N)[C@H](c2ccc(-c3ccc(C(=O)N(C)C)cc3)cc2)[C@@H]1CO`: the inhibition is 4.75%.

Take `C[C@@H]1CN([C@@H](C)CO)S(=O)(=O)c2ccc(C#CCC3CCCC3)cc2O[C@@H]1CN(C)C`: the inhibition was 2.36%. Next, `CCCCNC(=O)C[C@@H]1C[C@@]2(C(=O)OCC)CCC=C2N(Cc2ccco2)C1=O`: 4.42%; `Cc1ccc(-c2cnc3c(c2)C(=O)N([C@H](C)CO)C[C@H](C)[C@@H](CN(C)C(=O)c2cccc(F)c2)O3)cc1`: -11.3%; `CCOC(=O)[C@]12CCCC=C1N(CCC1=CCCCC1)C(=O)[C@H](CC(=O)N1CCN(C(=O)c3ccco3)CC1)C2`: 16.3% (active).

In the case of `COc1ccccc1CN1CCNC(=O)C1CC(=O)N(C)CC1CCOCC1` (stereo unspecified), the inhibition was -0.968%. Under `C/C=C/c1cnc2c(c1)C(=O)N([C@@H](C)CO)C[C@@H](C)[C@H](CN(C)Cc1cncnc1)O2` stands -2.68%. As to `Cc1ccc(F)cc1S(=O)(=O)N[C@@H]1CCN(Cc2ccc(-c3ccccc3)cc2)C1`, the inhibition is 4.54%. Consider `O=C(O)CCCN1C(=O)C2C3c4ccccc4C(c4ccccc43)[C@@H]2C1=O` (stereo partly specified), for which the inhibition was -0.491%. `COc1ccc(S(=O)(=O)N2CCCCC2)cc1NC(=O)C1CC(=O)N(c2ccc3c(c2)OCCO3)C1` (stereo unspecified): the inhibition is -0.216%. Under `O=C(C[C@@H]1CC[C@@H]2[C@H](COC[C@H](O)CN2Cc2cccc(C(F)(F)F)c2)O1)NCc1ccc(F)cc1` stands 16.6% (active); under `C[C@H](CO)N1C[C@H](C)[C@H](CN(C)S(=O)(=O)c2ccc(F)cc2)OCCCC[C@H](C)Oc2ccc(NS(=O)(=O)c3ccc(Cl)cc3)cc2C1=O`, 17.6% (active); under `O=C(C[C@H]1CC[C@H]2[C@@H](COC[C@@H](O)CN2C(=O)c2ccc3c(c2)OCO3)O1)NC1Cc2ccccc2C1`, -1.48%.

`Cc1ccc(SCCC(=O)NCc2ccccn2)cc1`: the inhibition is -1.1%. Next, `C[C@@H]1CN([C@@H](C)CO)C(=O)c2cccc(NC(=O)Nc3ccc(F)cc3)c2O[C@H]1CN(C)Cc1ccc(-c2ccccc2)cc1`: -1.08%; `CCCN(C)C[C@H]1Oc2cc(-c3ccc(C)cc3)ccc2S(=O)(=O)N([C@H](C)CO)C[C@H]1C`: 1.13%; `CCOc1ccc(/C=C2\SC(=S)N(NC(=O)c3ccncc3)C2=O)cc1OC`: -1.31%. Take `C[C@@H]1CN([C@H](C)CO)C(=O)Cc2cc(NC(=O)CCC(F)(F)F)ccc2O[C@@H]1CN(C)Cc1ccncc1`: the inhibition is -3.99%.

For `Clc1ncn(CCOc2ccccc2)c1Cl`, the inhibition is -0.177%. As to `COc1ccc(S(=O)(=O)Nc2ccc3c(c2)C(=O)N([C@H](C)CO)C[C@@H](C)[C@@H](CN(C)Cc2ccccc2)O3)cc1`, the inhibition was 3.29%. Under `CC=Cc1ccc2n(c1=O)C[C@@H]1[C@@H](CO)[C@H](C(=O)N3CCCCC3)[C@H]2N1C(=O)C1CCC1` (mixture of isomers) stands -13.5%; under `COc1ccccc1OCC(=O)OCc1cc(-c2ccco2)on1`, 18.8% (active); under `CNC(=O)C[C@H]1CC[C@H]2[C@H](COc3ccc(NC(=O)c4cccc(F)c4)cc3C(=O)N2C)O1`, -1.94% and 2.58%. In the case of `O=C(COC(=O)c1ccc(O)cc1O)NC(=O)c1ccccc1`, the inhibition is 0.616%.

Consider `O=S(=O)(Cc1ccccc1)N1CCCCN2[C@@H](CO)[C@@H](c3ccc(-c4ccc(F)cc4)cc3)[C@@H]2C1`, for which the inhibition is 4.06%. Under `COc1ccc(S(=O)(=O)Nc2ccc3c(c2)C(=O)N([C@H](C)CO)C[C@@H](C)[C@H](CN(C)Cc2ccccc2)O3)cc1` stands 5.6%; under `CCCNC(=O)N1[C@@H]2c3ccc(-c4ccccc4OC)c(=O)n3C[C@H]1[C@H](CO)[C@H]2C(=O)N(C)C`, -22.3%.

With `CCCCN(C(=O)c1ccc(S(=O)(=O)N2CCOCC2)cc1)C1CCS(=O)(=O)C1` (stereo unspecified), the inhibition was 2.17%. Under `O=C(COC(=O)c1ccc([N+](=O)[O-])o1)NC12CC3CC(CC(C3)C1)C2` stands -5.22%. Next, `Cc1sc2c(c1C)c(=O)n(-c1ccccc1)c(=O)n2CC(=O)NCC1CCCO1` (stereo unspecified): -4.65%; `CC(C)c1nnc(NC(=O)CCC(=O)N2CCN(c3cccc(Cl)c3)CC2)s1`: 0.459%. Under `Cc1noc(C)c1NC(=O)N(C)C[C@@H]1Oc2cc(C#CCC(C)C)ccc2S(=O)(=O)N([C@H](C)CO)C[C@@H]1C` stands 10.8%; under `C[C@H](CO)N1C[C@H](C)[C@@H](CN(C)Cc2ccc(-c3ccccc3)cc2)Oc2ccc(NC(=O)CCC(F)(F)F)cc2CC1=O`, 16.8% (active); under `C[C@H](NC(=O)[C@H]1N[C@H]2c3ccc(-c4ccc(C(=O)N(C)C)cc4)c(=O)n3C[C@H]2[C@@H]1CO)c1ccccc1`, -55.5%.

As for `COc1cccc(CNc2nc(NCc3cccs3)nc3ccsc23)c1`, the inhibition was -1.12%.
